The values below come from PubChem BioAssay (NCI).

This is part of a sample that, as a whole, favours compounds with a hit. Of some 83,000 tested, about 20% had one in any assay.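 Note: values are percent growth. 100 is the growth of untreated cells, values between 100 and 0 indicate rising inhibition; between -100 and 0 indicates cell death.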 A number with no mark means an inactive call. Activity calls are given as the source filed them. The calls were made as follows: active = growth percent below 10; inactive = the rest.

Common to all, as to experiment: NCI-60 one-dose screen, 48 h (100 = growth as untreated, 0 = no growth, -100 = all killed)
In one assay the test system is T-47D breast. To be noted: 10 µM.
In another assay the test system is BT-549 breast. Particulars: 10 µM unless noted.
The next assay has as its system MDA-MB-435 melanoma. Particulars: 10 µM unless noted.
The next assay deals with SW-620 colon. Particulars: 10 µM unless noted.
The test system of the next assay is MCF7 breast. To be noted: 10 µM unless noted.
In a further assay the test system is HCT-116 colon. Particulars: 10 µM unless noted.
Another assay relates to HCC-2998 colon. Particulars: 10 µM unless noted.
A further assay deals with KM12 colon. To be noted: 10 µM unless noted.

For the compound `c1ccc2c(c1)oc1cc3c(cc12)nnc1cccn13`, the growth was 85.4% with T-47D breast; 97.9% in the assay with BT-549 breast; 105% in the assay with MDA-MB-435 melanoma; 108% in the assay with SW-620 colon; 82.3% with MCF7 breast; 100% with HCT-116 colon. Besides, the figures for the growth with HCC-2998 colon and with KM12 colon were 110% and 99.8%, respectively.
Consider `O=C(O)C[C@H](O)C[C@H](O)/C=C/c1c(C2CC2)nc2ccccc2c1-c1ccc(F)cc1`, for which the growth in the assay with T-47D breast was 95.9%; in the assay with BT-549 breast, 75.1%; in the assay with MDA-MB-435 melanoma, 93.9%; with SW-620 colon, 83.3%; with MCF7 breast it was 96.3%; in the assay on HCT-116 colon it was 63.3%. The growth was 99% in the assay on HCC-2998 colon and 102% with KM12 colon.
In the case of `O=C(CCc1nnc2sc(/C=C\c3ccccc3)nn12)c1nc2ccccc2[nH]1`, the growth with T-47D breast was 61.1%; in the assay on BT-549 breast, 93.1%; with MDA-MB-435 melanoma, 83.8%; with SW-620 colon, 118%; with MCF7 breast, 77.3%; in the assay on HCT-116 colon, 59.7%. In addition, the growth in the assay with HCC-2998 colon was 95.8%; in the assay on KM12 colon, 92.5%.
On to `O=C1C2CC3C(CC2C(=O)[N]1[Sn]([c]1ccccc1)([c]1ccccc1)[c]1ccccc1)C1(Cl)C(Cl)=C(Cl)C3(Cl)C1(Cl)Cl` (configuration not stated), for which the growth with T-47D breast is -50.3% (active); in the assay on BT-549 breast, -95.3% (active); with MDA-MB-435 melanoma, -96.4% (active); in the assay on SW-620 colon, -79.7% (active); in the assay with MCF7 breast it was -64.7% (active); with HCT-116 colon it was -83.9% (active). Also, the growth is -82.2% (active) in the assay on HCC-2998 colon and -91.3% (active) with KM12 colon.
Turning to `C[C@@H](Oc1cc(-c2cnn(C3CC4(CNC4)C3)c2)cnc1N)c1c(Cl)ccc(F)c1Cl`, the growth was 43.3% in the assay with T-47D breast; 80.3% in the assay with BT-549 breast; 41% in the assay on MDA-MB-435 melanoma; 23.8% in the assay with SW-620 colon; 9.06% (active) in the assay on MCF7 breast; 16.7% in the assay with HCT-116 colon. Further, the figures for the growth in the assay on HCC-2998 colon and in the assay with KM12 colon were 57.1% and -18.5% (active), respectively.
`O=C1CC(c2ccsc2)c2snc(-c3ccc(Cl)cc3)c2N1` (configuration not stated): the growth in the assay with T-47D breast is 30.6%; with BT-549 breast, 32.8%; with MDA-MB-435 melanoma, -20.9% (active); with SW-620 colon it was 33.4%; with MCF7 breast it was 7.59% (active); in the assay on HCT-116 colon, 21.5%. Further, the growth with HCC-2998 colon was 58.5%; with KM12 colon it was 27.6%.
As to `CCN(C(=O)c1ccc2c3c(cccc13)C=C2)c1ccccc1`, the growth with T-47D breast is 96%; in the assay with BT-549 breast, 107%; in the assay on MDA-MB-435 melanoma it was 90.9%; with SW-620 colon, 111%; with MCF7 breast, 109%; with HCT-116 colon it was 97.8%. Moreover, the growth with HCC-2998 colon is 123%; in the assay with KM12 colon, 118%.
For `O=C1C(Cl)=C(NCCCN2CCOCC2)C(=O)c2ccccc21`, the growth was 102% in the assay with T-47D breast; 97.2% in the assay on BT-549 breast; 63.9% with MDA-MB-435 melanoma; 79.2% in the assay with SW-620 colon; 74.6% in the assay on MCF7 breast; 97.5% in the assay on HCT-116 colon. Further, the growth with HCC-2998 colon was 91.3%; with KM12 colon, 91.4%.
Take `O=C1CCC(N2C(=O)c3cccc(NCCOCCOCCNC(=O)c4cc5c(o4)C(=O)c4ccccc4C5=O)c3C2=O)C(=O)N1` (configuration not stated): the growth is 4.87% (active) with T-47D breast; -89.3% (active) in the assay with BT-549 breast; -92.1% (active) in the assay on MDA-MB-435 melanoma; -19.3% (active) in the assay with SW-620 colon; -61.3% (active) in the assay with MCF7 breast; -16.1% (active) in the assay with HCT-116 colon. The figures for the growth in the assay with HCC-2998 colon and in the assay on KM12 colon were -61.7% (active) and -8.32% (active), respectively.
For `O=c1oc2ccccc2cc1-c1csc(N=Nc2c(O)[nH]c3ccc(Br)cc23)n1`, the growth with T-47D breast was 107%; in the assay with BT-549 breast, 102%; in the assay on MDA-MB-435 melanoma, 98.8%; in the assay with SW-620 colon, 103%; with MCF7 breast, 94%; in the assay on HCT-116 colon, 98.1%. For the same compound, the growth was 102% in the assay with HCC-2998 colon and 103% in the assay with KM12 colon.
As to `FCOC(C(F)(F)F)C(F)(F)F`, the growth with T-47D breast is 97.9%; in the assay on BT-549 breast it was 103%; in the assay with MDA-MB-435 melanoma, 103%; in the assay on SW-620 colon, 101%; in the assay with MCF7 breast, 101%; in the assay with HCT-116 colon, 103%. In addition, the growth with HCC-2998 colon is 104%; with KM12 colon, 103%.
In the case of `Cn1c(=O)c2c(-c3ccccc3F)n(-c3ccc4c(c3)OCO4)cc2n(C)c1=O`, the growth was 81.3% in the assay on T-47D breast; 95.1% in the assay on BT-549 breast; 88.6% with MDA-MB-435 melanoma; 102% in the assay with SW-620 colon; 94.5% in the assay on MCF7 breast; 85.8% with HCT-116 colon. In addition, the growth was 92.2% with HCC-2998 colon and 102% in the assay with KM12 colon.
Regarding `CC[Si](CC)(CC)OC1[C@@H](O[Si](CC)(CC)CC)[C@@H](CNC(=O)NC)O[C@H]1n1cnc2c(NC(=O)Nc3ccccc3)ncnc21` (some centres not stated), the growth in the assay on T-47D breast is 89.8%; with BT-549 breast, 104%; with MDA-MB-435 melanoma it was 65.5%; in the assay on SW-620 colon, 71.6%; in the assay on MCF7 breast, 61.6%; in the assay on HCT-116 colon, 51.9%. The growth was 96.5% with HCC-2998 colon and 60.8% in the assay with KM12 colon.
`Clc1ccc(Nc2ccnc(N3CCN(c4ccnc5cc(Cl)ccc45)CC3)n2)cc1`: the growth in the assay with T-47D breast is 15.2%; in the assay with BT-549 breast it was 52.2%; in the assay with MDA-MB-435 melanoma, 13.3%; in the assay on SW-620 colon, 48.5%; with MCF7 breast it was 17.5%; with HCT-116 colon, 13.5%. The growth in the assay on HCC-2998 colon was 64.7%; in the assay with KM12 colon it was 36.8%.
